Results published in the supplement of paper PMC8007513.
Where a name gives a salt, the structure may show the parent alone. ± gives the standard error. About 130 (10%) of roughly 1,300 compounds showed an effect of 50% or more. The sample holds strong results, similar compounds and a random draw of the others, so the mix is not that of the screen.

System: Trichoderma virens ATCC 9645
Assay: growth yield (OD600) with compound + IPBC relative to untreated control; higher = less growth inhibition
Details: compound concentration: 100 uM, IPBC concentration: 200 ng/ml
Procedure, shortened: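 A biocide at 200 ng ml^−1 was co-applied to some wells, and library compounds were present in all test wells at 100 μM final. The wells held 100 μl of Trichoderma virens ATCC 9645 spores at 15,000 spores ml^−1 in potato dextrose broth, grown at 30 °C in 96-well plates, with OD600 read at 40 h and 72 h. Results are relative growth against the control without either agent, averaged across duplicate screens.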

Row | SMILES | growth yield (40 h) [%] | growth yield (72 h) [%]
1 | C[C@]12C/C(=C/O)C(=O)C[C@@H]1CC[C@@H]1[C@@H]2CC[C@@]2(C)[C@H]1CC[C@]2(C)O [Oxymetholone] + CCCCNC(=O)OCC#CI [3-iodo-2-propynyl butylcarbamate (IPBC)] | 112 ± 14 | 105 ± 9.2
2 | C=CCOC(Cn1ccnc1)c1ccc(Cl)cc1Cl (stereo not given) [Enilconazole] + CCCCNC(=O)OCC#CI [3-iodo-2-propynyl butylcarbamate (IPBC)] | 3.34 ± 0.16 | 2.94 ± 0.21
3 | CC(C)(C)NC(=O)[C@@H]1CN(Cc2cccnc2)CCN1C[C@@H](O)C[C@@H](Cc1ccccc1)C(=O)N[C@H]1c2ccccc2C[C@H]1O [Indinavir sulfate] + CCCCNC(=O)OCC#CI [3-iodo-2-propynyl butylcarbamate (IPBC)] | 88.5 ± 3.3 | 89.78 ± 0.84
4 | CNCC(O)c1ccc(O)cc1 (racemic) [(+,-)-Synephrine] + CCCCNC(=O)OCC#CI [3-iodo-2-propynyl butylcarbamate (IPBC)] | 81.3 ± 3.8 | 93.8 ± 6.3
5 | Cc1nnc(NS(=O)(=O)c2ccc(N)cc2)s1 [Sulfamethizole] + CCCCNC(=O)OCC#CI [3-iodo-2-propynyl butylcarbamate (IPBC)] | 93.7 ± 8.9 | 97.3 ± 7.1
6 | C[C@]12C=CC(=O)C=C1CC[C@@H]1[C@@H]2C(=O)C[C@@]2(C)[C@H]1CC[C@]2(O)C(=O)CO [Prednisone] + CCCCNC(=O)OCC#CI [3-iodo-2-propynyl butylcarbamate (IPBC)] | 90.9 ± 1.9 | 91.5 ± 1.3
7 | Cc1cc(/C=C/c2ccc3cc(N(C)C)ccc3[n+]2C)c(C)n1-c1ccccc1 [Pyrvinium pamoate] + CCCCNC(=O)OCC#CI [3-iodo-2-propynyl butylcarbamate (IPBC)] | 111 ± 4.5 | 111 ± 3.1
8 | Nc1ncnc2c1ncn2C1OC(COP(=O)(O)O)C(O)C1O (stereo not given) [Adenosine 5'-monophosphate monohydrate] + CCCCNC(=O)OCC#CI [3-iodo-2-propynyl butylcarbamate (IPBC)] | 79.4 ± 1.3 | 91.2 ± 1.1
9 | CCc1c(C)[nH]c2c1C(=O)C(CN1CCOCC1)CC2 (stereo not given) [Molindone hydrochloride] + CCCCNC(=O)OCC#CI [3-iodo-2-propynyl butylcarbamate (IPBC)] | 102 ± 13 | 101 ± 8.9
10 | C/C=C(/C(=C/C)c1ccc(O)cc1)c1ccc(O)cc1 [Dienestrol] + CCCCNC(=O)OCC#CI [3-iodo-2-propynyl butylcarbamate (IPBC)] | 94.8 ± 3.3 | 93.8 ± 2.3
11 | Clc1ccc(COC(Cn2ccnc2)c2ccc(Cl)cc2Cl)c(Cl)c1 (stereo not given) [Miconazole] + CCCCNC(=O)OCC#CI [3-iodo-2-propynyl butylcarbamate (IPBC)] | 2.8591 ± 3.6e-15 | 2.41 ± 0.1
12 | Clc1ccc(CO/N=C(\Cn2ccnc2)c2ccc(Cl)cc2Cl)c(Cl)c1 [Oxiconazole Nitrate] + CCCCNC(=O)OCC#CI [3-iodo-2-propynyl butylcarbamate (IPBC)] | 3.49 ± 0.32 | 2.1 ± 0.21
13 | CO[C@@H]1[C@@H](OC(N)=O)[C@@H](O)[C@H](Oc2ccc3c(O)c(NC(=O)c4ccc(O)c(CC=C(C)C)c4)c(=O)oc3c2C)OC1(C)C [Novobiocin sodium salt] + CCCCNC(=O)OCC#CI [3-iodo-2-propynyl butylcarbamate (IPBC)] | 91.7 ± 12 | 115 ± 14
14 | NCCCCCC(=O)O [Aminocaproic acid] + CCCCNC(=O)OCC#CI [3-iodo-2-propynyl butylcarbamate (IPBC)] | 103 ± 13 | 98.9 ± 6.8
15 | CN[C@@H]1[C@@H](O)[C@@H](O[C@@H]2[C@@H](O)[C@H](O[C@H]3OC(CN)=CC[C@H]3N)[C@@H](N)C[C@H]2N)OC[C@]1(C)O [Sisomicin sulfate] + CCCCNC(=O)OCC#CI [3-iodo-2-propynyl butylcarbamate (IPBC)] | 85.6 ± 3.6 | 91.9 ± 3.6
16 | CCCCC(=O)O[C@H]1CC[C@H]2[C@@H]3CCc4cc(O)ccc4[C@H]3CC[C@]12C [Estradiol Valerate] + CCCCNC(=O)OCC#CI [3-iodo-2-propynyl butylcarbamate (IPBC)] | 92.29 ± 0.48 | 92.2 ± 2.4
17 | O=C(C1CCCCC1)N1CC(=O)N2CCc3ccccc3C2C1 (stereo not given) [Praziquantel] + CCCCNC(=O)OCC#CI [3-iodo-2-propynyl butylcarbamate (IPBC)] | 71 ± 7.5 | 87.3 ± 3.8
18 | CC(=O)NCCCS(=O)(=O)O [Acamprosate calcium] + CCCCNC(=O)OCC#CI [3-iodo-2-propynyl butylcarbamate (IPBC)] | 102.9 ± 0.32 | 94.3 ± 2.4
19 | CC=CC(=O)N(CC)c1ccccc1C [Crotamiton] + CCCCNC(=O)OCC#CI [3-iodo-2-propynyl butylcarbamate (IPBC)] | 98.8 ± 5.1 | 102 ± 2.2
20 | c1ccc(-c2ccc(C(c3ccccc3)n3ccnc3)cc2)cc1 (stereo not given) [Bifonazole] + CCCCNC(=O)OCC#CI [3-iodo-2-propynyl butylcarbamate (IPBC)] | 4.92 ± 0.16 | 3.25 ± 0.1

Row | SMILES | growth yield (40 h) [%] | growth yield (72 h) [%]
21 | CCN1CCC[C@H]1CNC(=O)c1c(OC)ccc(Br)c1OC [Remoxipride Hydrochloride] + CCCCNC(=O)OCC#CI [3-iodo-2-propynyl butylcarbamate (IPBC)] | 101 ± 3.5 | 99 ± 1.5
22 | NS(=O)(=O)c1cc2c(cc1Cl)NC(C(Cl)Cl)NS2(=O)=O (stereo not given) [Trichlormethiazide] + CCCCNC(=O)OCC#CI [3-iodo-2-propynyl butylcarbamate (IPBC)] | 97.5 ± 16 | 97.3 ± 12
23 | NC(=O)C[S+]([O-])C(c1ccccc1)c1ccccc1 (stereo not given) [Modafinil] + CCCCNC(=O)OCC#CI [3-iodo-2-propynyl butylcarbamate (IPBC)] | 82 ± 3.5 | 93.5 ± 2.9
24 | CCc1oc2ccccc2c1C(=O)c1cc(Br)c(O)c(Br)c1 [Benzbromarone] + CCCCNC(=O)OCC#CI [3-iodo-2-propynyl butylcarbamate (IPBC)] | 43.68 ± 0.16 | 99.3 ± 8.1
25 | O=c1oc2ccccc2c(O)c1Cc1c(O)c2ccccc2oc1=O [Dicumarol] + CCCCNC(=O)OCC#CI [3-iodo-2-propynyl butylcarbamate (IPBC)] | 92.3 ± 6.5 | 93.2 ± 3
26 | CCOc1ccc2c(c1)C(C)=CC(C)(C)N2 [Ethoxyquin] + CCCCNC(=O)OCC#CI [3-iodo-2-propynyl butylcarbamate (IPBC)] | 98.3 ± 17 | 98.9 ± 12
27 | Clc1ccc(CCC(Cn2ccnc2)Sc2c(Cl)cccc2Cl)cc1 (stereo not given) [Butoconazole nitrate] + CCCCNC(=O)OCC#CI [3-iodo-2-propynyl butylcarbamate (IPBC)] | 3.18 | 2.62 ± 0.1
28 | N#Cc1ccc(C(c2ccc(C#N)cc2)n2cncn2)cc1 [Letrozole] + CCCCNC(=O)OCC#CI [3-iodo-2-propynyl butylcarbamate (IPBC)] | 98.6 ± 8.1 | 98.5 ± 1.6
29 | C[N+]1(C)CCCC(OC(=O)C(O)(c2ccccc2)c2ccccc2)C1 (stereo not given) [Mepenzolate bromide] + CCCCNC(=O)OCC#CI [3-iodo-2-propynyl butylcarbamate (IPBC)] | 83.2 | 85.7 ± 0.94
30 | C=CCSCC1Nc2cc(Cl)c(S(N)(=O)=O)cc2S(=O)(=O)N1 (stereo not given) [Althiazide] + CCCCNC(=O)OCC#CI [3-iodo-2-propynyl butylcarbamate (IPBC)] | 98.16 ± 0.32 | 96.7 ± 0.21
31 | Cc1ccccc1OCC(O)CO (stereo not given) [Mephenesin] + CCCCNC(=O)OCC#CI [3-iodo-2-propynyl butylcarbamate (IPBC)] | 93.7 ± 2.9 | 99 ± 0.63
32 | CC(=O)CC(c1ccccc1)c1c(O)c2ccccc2oc1=O (stereo not given) [Warfarin] + CCCCNC(=O)OCC#CI [3-iodo-2-propynyl butylcarbamate (IPBC)] | 88.5 ± 2.1 | 93.03 ± 0.1
33 | O=[N+]([O-])O[C@H]1CO[C@H]2[C@@H]1OC[C@H]2O[N+](=O)[O-] [Isosorbide dinitrate] + CCCCNC(=O)OCC#CI [3-iodo-2-propynyl butylcarbamate (IPBC)] | 90.9 ± 7.6 | 94.4 ± 5.7
34 | Clc1ccc(C(Cn2ccnc2)OCc2csc3c(Cl)cccc23)c(Cl)c1 (stereo not given) [Sertaconazole nitrate] + CCCCNC(=O)OCC#CI [3-iodo-2-propynyl butylcarbamate (IPBC)] | 3.97 ± 0.16 | 3.57 ± 0.42
35 | O=C1O[C@H]([C@@H](O)CO)C(O)=C1O [Ascorbic acid] + CCCCNC(=O)OCC#CI [3-iodo-2-propynyl butylcarbamate (IPBC)] | 92.1 ± 0.95 | 96.28 ± 0.63
36 | C[C@@H]1CN([C@H]2CC[C@](C#N)(c3ccc(F)cc3)CC2)CC[C@]1(C(=O)O)c1ccccc1 [Levocabastine hydrochloride] + CCCCNC(=O)OCC#CI [3-iodo-2-propynyl butylcarbamate (IPBC)] | 118 ± 11 | 111 ± 7.3
37 | CCCC(C)C1(CC)C(=O)NC(=O)NC1=O (stereo not given) [Pentobarbital] + CCCCNC(=O)OCC#CI [3-iodo-2-propynyl butylcarbamate (IPBC)] | 87.4 ± 2.9 | 94.2 ± 2.7
38 | CC(C)OC(=O)CCC/C=C\C[C@@H]1[C@@H](CC[C@@H](O)CCc2ccccc2)[C@H](O)C[C@@H]1O [Latanoprost] + CCCCNC(=O)OCC#CI [3-iodo-2-propynyl butylcarbamate (IPBC)] | 90.5 ± 1.9 | 93 ± 3.9
39 | CCC(C)(CN(C)C)OC(=O)c1ccccc1 (stereo not given) [Amyleine hydrochloride] + CCCCNC(=O)OCC#CI [3-iodo-2-propynyl butylcarbamate (IPBC)] | 88 ± 1.3 | 92 ± 2
40 | COc1ccc(Cl)cc1C(=O)NCCc1ccc(S(=O)(=O)NC(=O)NC2CCCCC2)cc1 [Glibenclamide] + CCCCNC(=O)OCC#CI [3-iodo-2-propynyl butylcarbamate (IPBC)] | 101 ± 6.8 | 108 ± 5.5
